This is a sample that favours compounds with a hit; in the whole collection about 1.5% have one here.
SARS 3CLpro inh = SARS-CoV 3CLpro protease inhibition; recombinant SARS-CoV 3CLpro, quenched FRET peptide cleavage; inhibition, % at 6 µM; P0C6X7; actives 0.14% (n = 290,000); in the data active means inhibition above about 12%
DUSP3 inh = blocks human VHR1 dual specificity phosphatase; P51452; recombinant VHR phosphatase, pNPP absorbance; inhibition, % at 13.3 µM; actives 0.52% (n = 290,000); AID 1654; in the data active means inhibition above about 50%
Target sequence (P51452 whole entry, looked up): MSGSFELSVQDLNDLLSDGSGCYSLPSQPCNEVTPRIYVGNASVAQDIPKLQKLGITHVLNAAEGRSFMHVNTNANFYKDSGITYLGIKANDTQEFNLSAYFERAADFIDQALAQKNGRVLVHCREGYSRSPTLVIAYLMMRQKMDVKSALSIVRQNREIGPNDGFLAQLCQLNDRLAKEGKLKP
RecA splice inh = inhibitors of M. tuberculosis RecA intein splicing; inhibition, % (test concentration not listed); P9WHJ3; cell-free RecA intein splicing, fluorescence; actives 0.75% (n = 290,000); AID 2221; in the data active means inhibition above about 30%
CCHFV vOTU inh = blocks the CCHF virus ovarian tumor domain protease. CCHFV vOTU protease, Pep-AMC fluorescence. inhibition, % at 11.5 µM. actives 0.55% (n = 370,000). AID 651958; in the data active means inhibition above about 30%
Numbers stand for hits; n = inactive; x = no result given.

SMILES	SARS 3CLpro inh	DUSP3 inh	RecA splice inh	CCHFV vOTU inh
Cc1ccc2c(C)nc(NC3=NCN(CCc4ccccc4)CN3)nc2c1	x	n	x	x
CSCCC(NC(=O)c1ccccc1)C(=O)OCC(=O)NCc1ccco1 (stereo not given)	x	x	x	n
O=[N+]([O-])c1ccc(Nc2ccccn2)c([N+](=O)[O-])c1	n	n	n	n
C=CCc1ccc(OCCn2nnc3ccccc32)c(OC)c1	n	55.5	n	n
Cc1cc(=O)n(Cc2ccc(OC(C)C)cc2)c(=S)[nH]1	n	52.5	n	n
COc1ccc2c(COC(=O)CNC(=O)C34CC5CC(CC(C5)C3)C4)cc(=O)oc2c1	n	51	n	n
CCOC(=O)CSc1nnc(CSc2nc(N)c3c(C)c(C)sc3n2)n1-c1ccccc1	n	54	n	n
COCCn1c(C)cc(C(=O)COc2ccc(C)nc2[N+](=O)[O-])c1C	n	n	n	n
Cc1cc(NC(=O)CC(C)C)c(=O)n(Cc2c(F)cccc2Cl)c1	n	54	n	n
O=C(CN1CCC(n2nnc3cc(F)ccc32)CC1)NCCc1ccccc1	n	53	n	n
CCN1C(=O)CC(N2CCN(c3ccc(C(=O)c4ccccc4)cc3)CC2)C1=O (stereo not given)	n	57	n	n
O=C(NC1CCCc2c1cnn2-c1ccc(F)cc1F)c1csnn1 (stereo not given)	n	54	n	n
Cc1cccc(C(=O)Nc2ccc(C(=O)N3CCCCC3C)cc2)c1 (stereo not given)	n	57	n	n
Cc1onc(-c2ccccc2Cl)c1C(=O)N1CCC(C(N)=O)CC1	n	n	n	n
COc1ccc(Cn2cc(COC(=O)N3CCCC3)nn2)cc1	x	x	x	n
CN(C)C(=O)c1ccc2c(c1[N+](=O)[O-])C(=O)c1ccccc1C2=O	n	n	54.7	n
COc1cc(/C=C/c2sc3ccccc3[n+]2CCCS(=O)(=O)[O-])ccc1O	n	n	36	n
Cc1ccc(S(=O)(=O)NCC2CCC(C(=O)NC3CCCCC3)CC2)cc1 (stereo not given)	n	58	n	n
CCOc1cccc(CN2CCC(CCC(=O)NC3CC3)CC2)c1O	n	51	n	n
Cc1ccc(NC(=S)NC(=O)CC2CC(C)(C)OC2=O)cc1 (stereo not given)	n	58	n	n
Cc1c(C(=O)N2CCCC2)oc2ccc(Br)cc12	n	53	n	n
C=CCCC(=O)N1CCCC(C(=O)c2cccc(OC)c2)C1 (stereo not given)	n	57	n	n
C[C@@H]1CN([C@@H](C)CO)C(=O)CCCn2nncc2CO[C@@H]1CN(C)C(=O)Nc1ccccc1C(F)(F)F	x	x	x	n
CC1(c2ccc3ccccc3c2)NC(=O)N(CC(=O)NCC(C)(C)N2CCOCC2)C1=O (stereo not given)	x	x	n	n
O=C(NC1(C(=O)NC2CCCCC2)CCCCC1)c1ccc2c(c1)OCO2	n	51.6	n	n
SMILES	SARS 3CLpro inh	DUSP3 inh	RecA splice inh	CCHFV vOTU inh
O=[N+]([O-])c1ccc(CSc2ccc(S(=O)(=O)N3CCCCCC3)cn2)cc1	x	x	x	n
COc1ccc(-c2ccnc3[nH]n(-c4ccccc4)c(=O)c23)cc1	n	n	n	n
NC(=O)c1ccc(NC(=O)COC(=O)CCC2CCCC2)cc1	x	x	x	n
NC(=S)N=Nc1c(O)[nH]c2ccccc12	n	n	n	n
CN(CCOC(=O)c1cc2ccccc2o1)C1CN(Cc2cn(Cc3ccccc3F)nn2)S(=O)(=O)C1 (stereo not given)	x	x	x	n
COc1ccc(-n2nc(C(=O)NCC(=O)N3CCC4(CC3)OCCO4)c3ccccc3c2=O)c(OC)c1	n	56	n	n
NC(=S)n1[nH]c(-c2ccc([N+](=O)[O-])cc2)c(N=Nc2cccc([N+](=O)[O-])c2)c1=O	n	81.3	x	n
CCCCN1CCC(=O)C(C(=O)OCC)=C1C(=O)OCC	x	x	x	n
C=CCOc1nc2c(c(=O)n(C)c(=O)n2C)n1Cc1ccccc1Cl	n	n	n	n
Cc1c(NC(=O)c2ccc([N+](=O)[O-])o2)cccc1-c1nc2ncccc2o1	n	n	n	n
CCOc1ccccc1CN1CCNC(=O)C1CC(=O)NC1CCCCC1 (stereo not given)	n	51	n	n
N#Cc1sc2nc(-c3ccccc3)cc(-c3ccco3)c2c1N	n	n	n	59
COc1ccc(/C=N/Nc2ncc(Br)cn2)c(OC)c1	n	88	n	n
Cc1c(C(=O)N2CCN(C)CC2)oc2ccc(Br)cc12	n	n	n	n
O=c1c2c(-c3ccc([N+](=O)[O-])cc3)ccnc2[nH]n1-c1ccccc1	n	58	n	n
Cc1cc(NC(=O)COc2ccccc2)n(-c2ccccc2)n1	n	n	n	n
Cc1ccn2c(=O)nc(SCC(=O)NCc3ccccc3)nc2c1	x	x	n	n
CC(=O)OCCNc1cc(SC(C)C)c2nonc2c1[N+](=O)[O-]	n	n	n	n
COc1cccc(-c2ccnc3[nH]n(-c4ccccc4)c(=O)c23)c1	n	51	n	n
C[C@@H]1/C=C/CC(=O)N[C@H](c2cccc(Br)c2)[C@H](C)/C=C/CC(=O)N[C@@H]1c1cccc(Br)c1	x	x	x	n
CCCCCC(C)n1[nH]c(=O)cc1N (stereo not given)	n	n	n	n
Cc1nc2ccccc2c2c1C(=O)NC2=O	n	n	60	x
CCOC(=O)CSc1nnc(CSc2nc3sc4c(c3c(=O)[nH]2)CCC4)n1-c1ccccc1	n	n	n	n
OCCN(Cc1nc(-c2ccc3c(c2)OCO3)no1)Cc1cccs1	n	57.8	n	n
CC(=O)c1c2c3c(cccc3n(C)c1=O)C(=O)c1ccccc1-2	n	54	n	x
SMILES	SARS 3CLpro inh	DUSP3 inh	RecA splice inh	CCHFV vOTU inh
Cc1cc(F)ccc1S(=O)(=O)Nc1ccccc1C(=O)NCc1ccccn1	n	n	x	n
COc1cc2c(=O)n(CCC(=O)NCC3CCCO3)c(=O)n(CC(=O)c3ccc(Cl)cc3)c2cc1OC (stereo not given)	n	50.6	n	n
O=C(Nc1cccc(C(F)(F)F)c1)C(SCCO)c1ccccc1 (stereo not given)	n	n	n	n
COc1ccccc1NS(=O)(=O)c1cc(NC(=O)c2sccc2C)ccc1N1CCCC1	n	52.9	n	n
CC(C)C1C(C#N)=C(N)Oc2n[nH]c(-c3cccs3)c21 (stereo not given)	n	n	n	n
COC(=O)[C@]12C[C@H](CC(=O)N3CCCC3)C(=O)N(Cc3ccc4c(c3)OCO4)C1=C[C@H](C(C)(C)C)O[C@@H]2C	x	x	x	n
Cc1ccc2c(cnn2C(=O)CCC(=O)N2CCCCC2C)c1 (stereo not given)	n	n	n	n
COc1cc(NC(=O)Cn2ncc(Cl)c(Cl)c2=O)c(C)cc1[N+](=O)[O-]	n	n	53	n
COCCCNC(=O)c1ccc2c3c(onc13)-c1ccccc1C2=O	n	n	37	x
Nc1ccc(CCCC(=O)NCc2cccnc2)cc1	x	x	x	n
C[C@H]1CN([C@@H](C)CO)C(=O)c2cc(Br)cnc2O[C@H]1CN(C)C(=O)c1ccccn1	x	x	x	n
COc1ccccc1CNC(=O)COC(=O)CCN=C1NS(=O)(=O)c2ccccc21	x	x	n	n
